# “And” between values parts separate entries of the source, which are not always exact repeats. Equal entries are not always repeated. The panel holds about 83,000 compounds, 20% with a hit somewhere; the sample as a whole holds those more often.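 Method: cells in 96-well plates; compound added at one concentration; 48 h incubation; percent growth measured; values under 10 scored active.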 The source made the active and inactive calls.
# Legend:
# Assay in all cases: NCI-60 one-dose screen, 48 h (100 = growth as untreated, 0 = no growth, -100 = all killed)
# Settings in all cases: 10 µM unless noted
# [1] = test system: SR leukemia
# [2] = test system: RPMI-8226 leukemia
# [3] = test system: OVCAR-8 ovarian
# [4] = test system: OVCAR-5 ovarian
# [5] = test system: OVCAR-4 ovarian
# [6] = test system: IGROV1 ovarian
# [7] = test system: OVCAR-3 ovarian
# [8] = test system: HS 578T breast
# [9] = test system: NCI/ADR-RES ovarian
# [10] = test system: SK-OV-3 ovarian
SMILES,growth [1],growth [2],growth [3],growth [4],growth [5],growth [6],growth [7],growth [8],growth [9],growth [10]
CCN(CC)C(=O)c1cccnc1,90.5% (inactive),105% (inactive),98.8% (inactive),99.4% (inactive),112% (inactive),130% (inactive),109% (inactive),108% (inactive),111% (inactive),
CCCCCN(CCCCC)CC(O)c1cc2c(c3ccccc13)CCCC2 (stereo not drawn),11.1% (inactive) and 14.2% (inactive),15.4% (inactive) and 34.8% (inactive),,66.9% (inactive) and 55.6% (inactive),60.9% (inactive) and 59.9% (inactive),48.9% (inactive) and -1.04% (active),71.9% (inactive) and 54.4% (inactive),85.6% (inactive) and 2.9% (active),70% (inactive) and 63.7% (inactive),84.2% (inactive) and 79% (inactive)
Oc1nc(NCCc2ccccc2)sc1/C=C1\C=Nc2ncccc21,-1.51% (active) and 5.6% (active),38.7% (inactive) and 39.2% (inactive),9.67% (active) and 14% (inactive),18.1% (inactive) and 37.8% (inactive),32.3% (inactive) and 23.8% (inactive),25.6% (inactive) and 14% (inactive),3.41% (active) and 5.65% (active),8.82% (active) and 8.78% (active),58.4% (inactive) and 72.9% (inactive),
CCN(CC)CCOc1ccc(/C=N/Nc2nc3c([nH]2)c(=O)n(C)c(=O)n3C)cc1,102% (inactive) and 96.8% (inactive),90.7% (inactive) and 108% (inactive),107% (inactive) and 104% (inactive),117% (inactive) and 89.7% (inactive),107% (inactive) and 105% (inactive),110% (inactive) and 91.2% (inactive),114% (inactive) and 94.8% (inactive),106% (inactive) and 105% (inactive),118% (inactive) and 106% (inactive),
Oc1ccccc1/C=N\NC(=S)N/N=C/c1ccccc1O,20% (inactive) and 21.9% (inactive),29.3% (inactive) and 40.7% (inactive),,59.2% (inactive) and 59.6% (inactive),25.7% (inactive),20.9% (inactive) and 34.5% (inactive),14.1% (inactive) and 23% (inactive),98.4% (inactive) and 73.4% (inactive),13.5% (inactive) and 19.6% (inactive),46.5% (inactive) and 58.9% (inactive)
CN(C)CCCN1c2ccccc2Sc2ccc(Cl)cc21,67.9% (inactive) and 105% (inactive) and 62.2% (inactive),71% (inactive) and 97.9% (inactive) and 103% (inactive),85.6% (inactive) and 93% (inactive) and 94.2% (inactive),90.8% (inactive) and 113% (inactive) and 95.6% (inactive),83.3% (inactive) and 113% (inactive) and 85.9% (inactive),69.7% (inactive) and 63.4% (inactive),84.2% (inactive) and 112% (inactive) and 83.4% (inactive),90.3% (inactive) and 90.2% (inactive) and 89.1% (inactive),85% (inactive) and 109% (inactive) and 89.5% (inactive),
CCN(CC)CCC(CNc1ccnc2cc(Cl)ccc12)c1ccc(OC)cc1 (stereo not drawn),-26% (active) and -16.4% (active),60.1% (inactive) and 39% (inactive),63.6% (inactive) and 46% (inactive),76.1% (inactive) and 89.4% (inactive),29.8% (inactive) and 47.4% (inactive),52.3% (inactive) and 38% (inactive),84.3% (inactive) and 80.9% (inactive),,76.7% (inactive) and 72.8% (inactive),
COc1cc(NS(C)(=O)=O)ccc1Nc1c2ccccc2nc2c(C)cccc12,4.23% (active) and -21.5% (active),-36.4% (active) and -21.4% (active),,4.75% (active) and 8.59% (active),42.9% (inactive) and 62.8% (inactive),2.93% (active) and 14.4% (inactive),-57% (active) and 24.6% (inactive),32.7% (inactive) and 43% (inactive),27.7% (inactive) and 40.4% (inactive),5.9% (active) and 11.9% (inactive)
O=C(O)c1cc(C(=O)O)cc([N+](=O)[O-])c1,86.4% (inactive),108% (inactive),106% (inactive),105% (inactive),108% (inactive),108% (inactive),111% (inactive),,106% (inactive),
O=C(CCc1ccc(O)cc1)N/N=C/c1cc(Br)ccc1O,26.6% (inactive),45.2% (inactive),,53.3% (inactive),34.7% (inactive),62.5% (inactive),44.4% (inactive),90.3% (inactive),16.7% (inactive),61.2% (inactive)
CN1CCN(c2ccc3nc(-c4c(N)c5c(F)cccc5[nH]c4=O)[nH]c3c2)CC1,-11.8% (active) and 1.99% (active),47.5% (inactive) and 53.7% (inactive),35.4% (inactive) and 28.2% (inactive),56.1% (inactive) and 61.3% (inactive),64.7% (inactive) and 53.9% (inactive),13.9% (inactive) and 13.5% (inactive),53.5% (inactive) and 48.2% (inactive),2.57% (active),41% (inactive) and 47% (inactive),
Nc1nc2ncc(CNc3ccc(C(=O)N[C@@H](CCc4nn[nH]n4)C(=O)O)cc3)nc2c(=O)[nH]1,95.6% (inactive),106% (inactive) and 95.5% (inactive),106% (inactive) and 90.2% (inactive),88.3% (inactive) and 103% (inactive),100% (inactive) and 116% (inactive),99.6% (inactive) and 106% (inactive),98.6% (inactive) and 113% (inactive),110% (inactive) and 95.3% (inactive),103% (inactive) and 101% (inactive),
CCCCCCCCCCCCCCCCOc1ccc(C)cc1,97.9% (inactive),118% (inactive),,99.9% (inactive),99.8% (inactive),127% (inactive),108% (inactive),110% (inactive),103% (inactive),108% (inactive)
Nc1ncnc2c1ncn2C1CC(O)C(CO)O1 (stereo not drawn),110% (inactive) and 95% (inactive),102% (inactive) and 105% (inactive),102% (inactive) and 109% (inactive),103% (inactive) and 116% (inactive),113% (inactive) and 107% (inactive),,127% (inactive) and 109% (inactive),107% (inactive) and 153% (inactive),104% (inactive) and 113% (inactive),
CNC(=O)c1cccnc1,87.4% (inactive),112% (inactive),,110% (inactive),108% (inactive),111% (inactive),116% (inactive),107% (inactive),97% (inactive),
c1ccc(N(c2ccccc2)c2ccccc2)cc1,79.3% (inactive),100% (inactive),,104% (inactive),114% (inactive),104% (inactive),112% (inactive),110% (inactive),105% (inactive),
COc1ccc(-c2ncnc3c2ncn3C/C=C/CCl)cc1,,52.1% (inactive) and 67.4% (inactive),67.2% (inactive) and 69.5% (inactive),114% (inactive) and 105% (inactive),53.3% (inactive) and 56.7% (inactive),93.8% (inactive) and 82.9% (inactive),77.6% (inactive) and 99% (inactive),131% (inactive) and 111% (inactive),76.9% (inactive) and 86.3% (inactive),111% (inactive) and 109% (inactive)
